Activity calls are given as the source filed them.
Experiments:
Albumin (Bos taurus) = Albumin (Bos taurus) (UniProt P02769); assay: compounds binding labelled BSA control protein – biochemical, small-molecule microarray, Alexa647 label, 635/667 nm fluorescence, artefact control for SMM control protein annotation, profiling panel (AID 1118); details: BSA-A647 binding, fluorescence 635 nm, higher = more signal;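 further: score merges 667 nm emission intensity and signal-to-noise per printed compound spot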
[1] = probe aXIP binding to arrayed compounds – biochemical, NeuroSMM set, 635/667 nm fluorescence, primary screen (AID 1119); details: small-molecule microarray, higher = more signal, called active from +8 up or from −8 down;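 further: probe is the protein aXip251-270 applied at 1 µg/mL to compound-printed slides; binding of probe to printed compounds measured as 667 nm fluorescence plus signal to noise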
[2] = probe aNOTCH3 binding on compound microarray – biochemical, small-molecule microarray, 635/667 nm fluorescence, primary screen (AID 1120); details: higher = more signal;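 further: probe is a biotin-tagged antibody raised against NOTCH3 rather than NOTCH3 protein; score merges spot fluorescence near 667 nm with spot signal to noise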
[3] = probe aNOTCH2 binding on compound microarray – biochemical, small-molecule microarray, 635/667 nm fluorescence, primary screen (AID 1121); details: higher = more signal;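 further: score merges feature fluorescence read at 667 nm with its signal to noise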
[4] = target: Carbonic anhydrase 2 (Homo sapiens) (UniProt P00918); assay: compounds binding carbonic anhydrase 2 – biochemical, small-molecule microarray, Alexa647-labelled CAII, profiling panel (AID 1122); details: CAII-A647 binding fluorescence, higher = more signal
[5] = COS7 lysate on small-molecule microarray, probe aHis, 635 nm (AID 1123); details: COS7 cell lysate, fluorescence, higher = more signal;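 further: z-score combines 667nm fluorescence intensity with signal-to-noise per printed compound spot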
[6] = probe aLAP1 signal on lysate-treated microarray – cell lysate, small-molecule microarray, COS7 lysate, primary screen (AID 1124); details: probe aLAP1, fluorescence, higher = more signal;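 further: lysate comes from COS7 cells expressing LAP1 and is applied at 0.3 µg/mL; score merges spot fluorescence near 667 nm with signal-to-noise over triplicate slides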
Sam68 (KHDRBS1) = assay: compounds binding KHDRBS1 protein – biochemical, small-molecule microarray, 635 nm fluorescence, primary screen (AID 1125); details: higher = more signal;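 further: score merges 667 nm channel intensity with signal to noise over triplicate slides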
[7] = test system: Chordin-like protein 2 (CHRDL2); assay: compounds binding chordin-like 2 – biochemical, small-molecule microarray, 635 nm fluorescence, primary screen (AID 1126); details: fluorescence 635 nm, higher = more signal;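 further: printed compound slides probed with Chrdl2 protein at 4 µg/mL for 1 h at 4 C; score merges 667 nm emission intensity with signal to noise over three replicate slides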
[8] = target: Concanavalin-A (Canavalia ensiformis) (UniProt P02866); assay: compounds binding concanavalin A lectin – biochemical, small-molecule microarray, Alexa647 label, 635 nm, artefact control for SMM control protein annotation, primary screen (AID 1127); details: ConA-A647 binding fluorescence, higher = more signal;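 further: z combines 667 nm emission intensity with signal-to-noise across three replicate slides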
[9] = compounds binding Alexa647 anti-His antibody – biochemical, small-molecule microarray, 635 nm fluorescence, artefact control for SMM control protein annotation, primary screen (AID 1128); details: higher = more signal;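 further: score merges feature fluorescence with signal-to-noise for each printed compound spot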
[10] = test system: Human papillomavirus type 1a E7 protein (residues 1-88); assay: HPV1a E7 small-molecule binders, primary screen, biochemical, small-molecule microarray, residues 1-88, 635 nm (AID 1129); details: small-molecule microarray binding, fluorescence 635 nm; higher = more signal
[11] = target: Focal adhesion kinase 1 (Homo sapiens) (UniProt Q05397); assay: PTK2 protein binding on printed compound slides – biochemical, small-molecule microarray, 635/667 nm fluorescence, BSA, DTT, primary screen (AID 1130); details: 635 nm fluorescence, higher = more signal;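 further: composite of spot emission at 667 nm and signal to noise over triplicate slides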
[12] = test system: Fibrinogen (Alexa647-labelled); assay: Alexa647-fibrinogen binding to printed small molecules – biochemical, small-molecule microarray, 635/667 nm fluorescence, artefact control for SMM control-protein annotation, profiling panel (AID 1131); details: fibrinogen-A647 binding fluorescence, higher = more signal;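 further: z-score merges 667 nm fluorescence with per-spot signal-to-noise over triplicate slides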
[13] = target: Follistatin (Homo sapiens) (UniProt P19883); assay: FST protein binding to printed compounds – biochemical, small-molecule microarray, 635/667 nm fluorescence, primary screen (AID 1132); details: 635 nm fluorescence, higher = more signal
[14] = target: Fibroblast growth factor 2 (Homo sapiens) (UniProt P09038); assay: basic fibroblast growth factor binding to printed compounds – biochemical, small-molecule microarray, 635/667 nm fluorescence, primary screen (AID 1133); details: FGF2, fluorescence 635/667, higher = more signal
[15] = JC-1 mitochondrial potential readout, lung cancer cells – cell-based, A549, JC-1 fluorescence, basal, 24 h, 100 nL, profiling panel (AID 1138); details: higher = more signal;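 further: A549 lung adenocarcinoma cells under basal conditions with no added stimulus; test concentration not given here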
Lefty1 = Lefty1 protein binding to printed compounds – biochemical, small-molecule microarray, 635/667 nm fluorescence, primary screen (AID 1139); details: fluorescence 635/667, higher = more signal
[16] = test system: wheat germ agglutinin (Triticum aestivum), Alexa647-labelled; assay: Alexa647-WGA lectin binding to printed small molecules – biochemical, small-molecule microarray, 635/667 nm fluorescence, artefact control for SMM control-protein annotation, profiling panel (AID 1140); details: WGA-A647 binding, 635 nm fluorescence, higher = more signal;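 further: score merges 667 nm feature emission with signal to noise over triplicate slides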
[17] = target: Luciferin 4-monooxygenase (Photinus pyralis) (UniProt P08659); assay: inhibition of purified Photinus pyralis luciferase – biochemical, luminescence, purified enzyme, 2006 set, primary screen (AID 1141); details: purified firefly luciferase, SteadyGlo luminescence, 30 min; higher = more signal, called active from +8 up or from −8 down;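 further: cell-free assay with purified firefly luciferase at 100 ng per well in PBS; test concentration not given here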
Chain of Luciferin 4-monooxygenase (Photinus pyralis) (P08659 whole entry, looked up): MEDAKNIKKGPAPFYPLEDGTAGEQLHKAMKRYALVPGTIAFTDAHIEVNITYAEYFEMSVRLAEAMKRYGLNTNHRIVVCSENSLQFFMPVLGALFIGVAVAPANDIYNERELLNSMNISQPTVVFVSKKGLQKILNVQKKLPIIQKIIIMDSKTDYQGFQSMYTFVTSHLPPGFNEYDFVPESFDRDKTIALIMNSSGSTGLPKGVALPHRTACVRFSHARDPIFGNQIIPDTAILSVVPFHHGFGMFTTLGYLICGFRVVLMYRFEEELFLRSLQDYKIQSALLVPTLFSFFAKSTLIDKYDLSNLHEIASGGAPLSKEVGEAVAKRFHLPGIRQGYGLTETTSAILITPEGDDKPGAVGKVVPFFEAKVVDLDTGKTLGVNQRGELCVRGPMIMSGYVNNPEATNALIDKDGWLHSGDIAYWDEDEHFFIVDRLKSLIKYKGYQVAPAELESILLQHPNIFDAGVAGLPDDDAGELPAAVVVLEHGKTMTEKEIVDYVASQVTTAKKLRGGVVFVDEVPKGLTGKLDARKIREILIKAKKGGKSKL

Chain of Albumin (Bos taurus) (P02769 whole entry, looked up): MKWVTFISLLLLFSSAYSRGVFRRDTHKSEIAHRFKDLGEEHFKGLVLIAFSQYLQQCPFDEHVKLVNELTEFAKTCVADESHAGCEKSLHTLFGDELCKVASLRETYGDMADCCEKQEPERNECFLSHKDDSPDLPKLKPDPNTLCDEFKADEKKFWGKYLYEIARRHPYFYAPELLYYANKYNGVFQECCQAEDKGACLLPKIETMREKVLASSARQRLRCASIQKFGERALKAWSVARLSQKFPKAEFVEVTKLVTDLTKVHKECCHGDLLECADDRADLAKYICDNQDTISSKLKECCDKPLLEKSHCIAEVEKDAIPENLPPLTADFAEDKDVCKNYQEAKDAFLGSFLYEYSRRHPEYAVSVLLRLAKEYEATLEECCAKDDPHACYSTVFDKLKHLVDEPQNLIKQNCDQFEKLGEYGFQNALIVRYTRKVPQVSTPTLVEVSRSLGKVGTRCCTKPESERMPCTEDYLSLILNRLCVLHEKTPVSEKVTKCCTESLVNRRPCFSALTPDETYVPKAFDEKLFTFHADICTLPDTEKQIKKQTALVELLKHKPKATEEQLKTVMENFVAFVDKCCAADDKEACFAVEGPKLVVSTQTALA
Chain of Focal adhesion kinase 1 (Homo sapiens) (Q05397 whole entry, looked up): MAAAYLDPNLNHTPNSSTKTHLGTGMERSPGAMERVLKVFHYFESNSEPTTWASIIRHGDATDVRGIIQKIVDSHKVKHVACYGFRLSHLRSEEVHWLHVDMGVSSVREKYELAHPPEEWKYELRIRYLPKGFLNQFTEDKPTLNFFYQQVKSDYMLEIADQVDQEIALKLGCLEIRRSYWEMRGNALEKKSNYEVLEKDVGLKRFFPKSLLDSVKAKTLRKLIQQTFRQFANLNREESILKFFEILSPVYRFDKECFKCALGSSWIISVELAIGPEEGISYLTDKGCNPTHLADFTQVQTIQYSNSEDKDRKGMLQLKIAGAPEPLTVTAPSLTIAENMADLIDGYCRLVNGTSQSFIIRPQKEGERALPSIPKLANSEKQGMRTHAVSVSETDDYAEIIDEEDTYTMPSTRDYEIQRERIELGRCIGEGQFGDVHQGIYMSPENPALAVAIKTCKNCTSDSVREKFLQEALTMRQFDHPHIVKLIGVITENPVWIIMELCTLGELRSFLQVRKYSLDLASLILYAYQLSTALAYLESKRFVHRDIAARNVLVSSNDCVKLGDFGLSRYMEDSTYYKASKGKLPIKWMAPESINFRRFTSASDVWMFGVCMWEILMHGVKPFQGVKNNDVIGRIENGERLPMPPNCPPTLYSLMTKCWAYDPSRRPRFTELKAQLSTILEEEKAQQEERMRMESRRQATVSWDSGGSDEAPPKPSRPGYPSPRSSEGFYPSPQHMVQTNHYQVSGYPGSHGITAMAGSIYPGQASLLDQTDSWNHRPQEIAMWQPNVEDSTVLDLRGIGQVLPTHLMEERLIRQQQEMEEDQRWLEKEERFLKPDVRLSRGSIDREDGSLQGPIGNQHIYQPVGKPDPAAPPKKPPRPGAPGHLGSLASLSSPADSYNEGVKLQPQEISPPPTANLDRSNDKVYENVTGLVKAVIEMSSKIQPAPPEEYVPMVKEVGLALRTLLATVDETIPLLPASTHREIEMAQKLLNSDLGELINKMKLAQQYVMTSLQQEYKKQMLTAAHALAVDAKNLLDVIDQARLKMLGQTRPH
Chain of Concanavalin-A (Canavalia ensiformis) (P02866 whole entry, looked up): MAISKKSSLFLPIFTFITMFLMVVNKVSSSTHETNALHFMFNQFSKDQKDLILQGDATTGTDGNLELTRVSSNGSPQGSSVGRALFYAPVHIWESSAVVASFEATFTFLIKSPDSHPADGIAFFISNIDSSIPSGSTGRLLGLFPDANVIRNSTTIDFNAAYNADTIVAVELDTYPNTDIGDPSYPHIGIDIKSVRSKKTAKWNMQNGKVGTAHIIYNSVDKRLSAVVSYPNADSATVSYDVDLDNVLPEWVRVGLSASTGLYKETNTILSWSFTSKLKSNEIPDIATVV
Chain of Fibroblast growth factor 2 (Homo sapiens) (P09038 whole entry, looked up): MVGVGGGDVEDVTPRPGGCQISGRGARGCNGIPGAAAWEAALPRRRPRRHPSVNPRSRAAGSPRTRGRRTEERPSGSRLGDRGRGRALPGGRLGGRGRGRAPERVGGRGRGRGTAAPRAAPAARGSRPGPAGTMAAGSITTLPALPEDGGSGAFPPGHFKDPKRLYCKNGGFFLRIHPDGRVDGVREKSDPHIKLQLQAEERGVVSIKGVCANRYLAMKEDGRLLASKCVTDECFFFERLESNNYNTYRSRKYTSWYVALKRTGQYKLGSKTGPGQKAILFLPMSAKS
Chain of Follistatin (Homo sapiens) (P19883 whole entry, looked up): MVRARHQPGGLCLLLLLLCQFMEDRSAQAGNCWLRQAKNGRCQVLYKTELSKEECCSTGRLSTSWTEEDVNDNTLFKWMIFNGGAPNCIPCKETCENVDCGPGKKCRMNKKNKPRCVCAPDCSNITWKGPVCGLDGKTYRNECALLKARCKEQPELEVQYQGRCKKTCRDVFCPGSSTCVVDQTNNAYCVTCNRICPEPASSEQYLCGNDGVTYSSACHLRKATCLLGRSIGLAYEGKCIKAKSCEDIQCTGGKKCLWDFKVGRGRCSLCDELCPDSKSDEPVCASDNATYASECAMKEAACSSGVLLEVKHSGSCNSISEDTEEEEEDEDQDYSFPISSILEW

Structure (SMILES) | composite z-score (Albumin (Bos taurus)) | composite Z-score [1] | composite z-score [2] | composite z-score [3] | composite z-score [4] | composite z-score [5] | composite z-score [6] | composite z-score (Sam68 (KHDRBS1)) | composite z-score [7] | composite z-score [8] | composite z-score [9] | composite z-score [10] | composite z-score [11] | composite z-score [12] | composite z-score [13] | composite z-score [14] | z-score [15] | composite z-score (Lefty1) | composite z-score [16] | z-score [17]
COCCOC(=O)N1C(=O)[C@@]2(c3cc(C#CCNC(N)=O)ccc31)[C@H](C(=O)Nc1nc3ccccc3s1)[C@H]1C(=O)O[C@H](c3ccccc3)[C@H](c3ccccc3)N1[C@@H]2c1ccccc1OCCO | 0.074 | -0.523 (inactive) | 0.0306 | -0.0432 | 0.47 | 1.17 | 0.151 | 0.975 | 1.23 | 1.04 | -0.218 | 0.423 | 0.553 | 0.749 | 1.48 | 1.61 | -1.79 | 1.39 | 0.489 | -2.69 (inactive)
COc1ccc([Si](C)(C)[C@H]2[C@H](CC(=O)N3CCC[C@H]3CO)O[C@@]3(C(=O)N(Cc4ccc(N5CCCCC5=O)cc4)c4ccccc43)[C@@H]2C)cc1 | 0.664 | -0.765 (inactive) | 0.212 | -0.108 | 0.292 | 1.27 | 0.0516 | 1.3 | 0.824 | 1.18 | 0.952 | 1.17 | 0.516 | 0.655 | 1.27 | 1.17 | 1.39 | 1.49 | 0.513 | 0.627 (inactive)
C=C(CCCC)/C(=C/C[C@H](OC(=O)c1ccncc1)c1ccccc1OCCO)c1cc(C(=O)OC)ccc1OC | -0.172 | -0.0743 (inactive) | -0.0362 | -0.145 | 0.63 | 1.2 | 0.127 | 1.05 | 0.647 | 0.749 | 2.75 | 0.488 | 0.0357 | 0.013 | 0.95 | 0.969 | 2.03 | 0.979 | -0.0208 | -0.776 (inactive)
Cc1ccc(S[C@]2(C(=O)NC(C)C)CC(=O)N(C3CCCCC3)[C@@H]2c2ccc(CO)cc2I)cc1 | 0.529 | 0.339 (inactive) | 0.0488 | -0.0727 | 0.645 | 2.6 | 0.487 | 1.28 | -0.325 | 1.11 | 0.362 | 1.11 | 0.414 | 0.703 | 1.21 | 0.396 | 1.04 | 0.964 | 0.0189 | 0.571 (inactive)
C=CCC(OC(C)=O)[C@@H]1[C@@H](N(Cc2cc3ccccc3o2)C(=O)c2cccc3ccccc23)c2cc(OCCCO)ccc2N1C(=O)c1ccc2ccccc2n1 (stereo not given in full) | 0.423 | -0.315 (inactive) | 0.0155 | -0.147 | 0.112 | -0.197 | 0.637 | 0.31 | 0.0615 | -0.495 | -0.164 | -0.332 | 0.169 | -0.137 | 0.403 | 0.285 | -0.0913 | 0.496 | -0.0075 | -0.305 (inactive)
OCCCC1=CC(c2ccc(CN3CCCC3)cc2)N(Cc2cccc(OC(F)(F)F)c2)CC1 (stereo not given) | 0.465 | 0.451 (inactive) | 0.0642 | -0.0907 | -0.0985 | 0.251 | -0.309 | -0.0506 | 0.248 | -0.796 | -0.299 | -0.377 | 0.213 | -0.575 | 0.611 | 0.215 | 1.17 | 0.326 | -0.227 | -0.222 (inactive)
C=C(CCCC)/C(=C/C[C@@H](OC(C)=O)c1ccc(CO)o1)c1cnc2ccccc2c1 | 0.333 | -0.117 (inactive) | 0.185 | -0.0684 | 0.476 | 1.45 | 1.17 | 1.3 | 1.03 | 0.875 | 1.12 | 1.21 | 0.119 | 0.948 | 1.31 | 1.54 | -0.587 | 1.51 | 1.27 | -3.09 (inactive)
[N-]=[N+]=Nc1ccccc1[C@@H]1OC(c2ccc(OCCCO)cc2)=N[C@]1(Cc1ccccc1)C(=O)NCCN1CCOCC1 | 0.981 | 0.0561 (inactive) | 0.156 | -0.0482 | 0.607 | 2.86 | 0.946 | 0.96 | -0.377 | 0.355 | 0.598 | 1.28 | 0.15 | 0.993 | 0.675 | -0.155 | -0.225 | 0.278 | 0.399 | -5.81 (inactive)
CN(C)CCCNC(=O)[C@@]1(Cc2ccccc2I)c2ccccc2C(=O)N(C2CCCCC2)[C@H]1c1ccc(CO)cc1 | 0.33 | 0.56 (inactive) | 0.417 | 0.227 | 0.443 | 1.57 | 0.653 | 1.31 | -0.0713 | 1.16 | 0.743 | 1.2 | 0.732 | 1.01 | 0.872 | 0.156 | -1.42 | 0.27 | 1.2 | 0.371 (inactive)
O=C1NC(=O)C2C1C=CC(C(O)c1ccc([N+](=O)[O-])cc1)N2Nc1ccccn1 (stereo not given) | -0.494 | -0.267 (inactive) | -0.173 | -0.0843 | 0.265 | 0.555 | 0.0223 | -0.413 | 0.472 | -0.257 | 0.753 | 0.175 | -0.329 | 0.0114 | -0.12 | -0.163 | -0.0893 | -0.262 | -0.0047 | -1.48 (inactive)

Source: PubChem BioAssay
